Test [1] is described as follows: NCI Yeast Anticancer Drug Screen. Data for the rad50 strain (AID 155).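 Also: 0% = growth of vehicle-only cultures of the same strain.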 The note with it: S. cerevisiae rad50 strain growth inhibition, hits give high values. The procedure, abridged: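 Growth of the mutant yeast was measured after compound exposure and referenced to vehicle-treated cultures.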
Test [2] can be described thus: NCI Yeast Anticancer Drug Screen. Data for the mec2-1 strain (AID 157). The following applies: S. cerevisiae mec2-1 strain, hits give high values. The procedure, abridged:
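Mutant yeast (mec2-1) grown with compound; growth inhibition relative to vehicle control reported.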

A short description of test [3]: NCI Yeast Anticancer Drug Screen. Data for the sgs1 mgt1 strain (AID 161).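 Also: 0% = growth of cultures given vehicle only.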 The following applies: S. cerevisiae sgs1 mgt1 strain, hits give high values. The procedure, abridged: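 This yeast growth screen uses a strain with defined DNA-repair lesions; compound-treated growth is compared with vehicle-treated growth.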
Test [4] is described as follows: NCI Yeast Anticancer Drug Screen. Data for the cln2 rad14 strain (AID 165).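 Also: 0% = growth equal to vehicle treated cultures.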 The note with it: S. cerevisiae cln2 rad14 strain, hits give high values. The procedure, abridged:
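Readout is yeast growth inhibition versus vehicle-treated controls, using a strain with cln2 and rad14 alterations exposed to compound.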

Test [5] in a line: NCI Yeast Anticancer Drug Screen. Data for the bub3 strain (AID 167). The following applies: S. cerevisiae bub3 mutant strain, hits give high values. The procedure, abridged:
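Whole-cell yeast assay. The mutant strain was incubated with compounds, and growth inhibition was determined by comparison with vehicle-treated cells.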

Test [6] can be described thus: NCI Yeast Anticancer Drug Screen. Data for the mlh1 rad18 strain (AID 175). The following applies: S. cerevisiae mlh1 rad18 strain growth inhibition, hits give high values. The procedure, abridged: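 Genetically defined yeast (DNA repair-deficient) exposed to compounds; growth inhibition determined relative to vehicle.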
[7] abbreviates: at 5.0 µM (retest, dose inferred, filed as 0.5).
Setting [8] is: at 50.0 µM (retest, dose inferred, filed as 5.0).

The panel holds about 79,000 compounds, 15% with a hit somewhere; the sample as a whole holds those more often. Unmarked numbers belong to inactive results. Active and inactive are the calls of the source. Rule as the data show it: active = growth inhibition above about 70%; inactive = the rest.

Regarding `CN(C)CCN(C)N=Nc1c(-c2ccc(Cl)cc2)n[nH]c1C(F)(F)F`, the growth inhibition in test [1] (setting [7]) is 98% (active); in test [1] (setting [8]), 99% (active); in test [1] (at 50.0 µM), 98.8% (active); in test [2] (setting [7]), 99% (active); in test [2] (setting [8]) it was 99% (active); in test [2] (at 50.0 µM), 99.7% (active). Also, the growth inhibition in test [3] (setting [7]) was 99% (active); in test [3] (setting [8]) it was 99% (active); in test [3] (at 50.0 µM), 99.4% (active); in test [4] (setting [7]), 99% (active); in test [4] (setting [8]), 99% (active); in test [4] (at 50.0 µM), 99.3% (active). In addition, the growth inhibition in test [5] (setting [7]) was 99% (active); in test [5] (setting [8]), 99% (active); in test [5] (at 50.0 µM) it was 96% (active); in test [6] (setting [7]) it was 99% (active); in test [6] (setting [8]), 99% (active); in test [6] (at 50.0 µM), 99.5% (active).

As for `C=C1C(O)C2(O)OCC34C(CC5C(C)=CC(=O)C(O)C5(C)C23)OC(=O)C(OC(=O)C/C=C/CCCCCCCC)C14` (stereo not given), the growth inhibition in test [1] (setting [7]) was 85% (active); in test [1] (setting [8]), 98% (active); in test [1] (at 50.0 µM) it was 92.2% (active); in test [2] (setting [7]) it was 87% (active); in test [2] (setting [8]), 99% (active); in test [2] (at 50.0 µM), 93% (active). Besides, the growth inhibition is 75% (active) in test [3] (setting [7]); 99% (active) in test [3] (setting [8]); 92.8% (active) in test [3] (at 50.0 µM); 87% (active) in test [4] (setting [7]); 99% (active) in test [4] (setting [8]); 92% (active) in test [4] (at 50.0 µM). Further, the growth inhibition was 84% (active) in test [5] (setting [7]); 99% (active) in test [5] (setting [8]); 91.5% (active) in test [5] (at 50.0 µM); 93% (active) in test [6] (setting [7]); 99% (active) in test [6] (setting [8]); 90.7% (active) in test [6] (at 50.0 µM).

On to `CCc1cc2c(cc1O)CC[C@@H]1[C@@H]2CC[C@]2(C)[C@@H](O)CC[C@@H]12`, for which the growth inhibition is 31% in test [1] (setting [7]); 96% (active) in test [1] (setting [8]); 88% (active) in test [1] (at 50.0 µM); -10% in test [2] (setting [7]); 99% (active) in test [2] (setting [8]); 92% (active) in test [2] (at 50.0 µM). In addition, the growth inhibition in test [3] (setting [7]) was -17%; in test [3] (setting [8]), 96% (active); in test [3] (at 50.0 µM) it was 89.3% (active); in test [4] (setting [7]), 9%; in test [4] (setting [8]) it was 97% (active); in test [4] (at 50.0 µM), 91% (active). In addition, the growth inhibition in test [5] (setting [7]) is -39%; in test [5] (setting [8]), 98% (active); in test [5] (at 50.0 µM), 49.5%; in test [6] (setting [7]), 3%; in test [6] (setting [8]), 97% (active); in test [6] (at 50.0 µM) it was 85.2% (active).

Regarding `O=C1c2ccccc2C(=O)c2c1ccc(O)c2O`, the growth inhibition in test [1] (setting [7]) was 79% (active); in test [1] (setting [8]), 96% (active); in test [1] (at 50.0 µM), 83.3% (active); in test [2] (setting [7]), 75% (active); in test [2] (setting [8]) it was 94% (active); in test [2] (at 50.0 µM), 75.8% (active). The growth inhibition is 91% (active) in test [3] (setting [7]); 94% (active) in test [3] (setting [8]); 81.5% (active) in test [3] (at 50.0 µM); 23% in test [4] (setting [7]); 63% in test [4] (setting [8]); 65.7% in test [4] (at 50.0 µM). For the same compound, the growth inhibition in test [5] (setting [7]) is 80% (active); in test [5] (setting [8]) it was 93% (active); in test [5] (at 50.0 µM), 77.9% (active); in test [6] (setting [7]), 90% (active); in test [6] (setting [8]), 96% (active); in test [6] (at 50.0 µM), 79% (active).

As to `C[n+]1c(/C=C\c2ccccc2)sc2ccccc21`, the growth inhibition is 23% in test [1] (setting [7]); 89% (active) in test [1] (setting [8]); 82.8% (active) in test [1] (at 50.0 µM); 21% in test [2] (setting [7]); 90% (active) in test [2] (setting [8]); 82.3% (active) in test [2] (at 50.0 µM). Besides, the growth inhibition was 33% in test [3] (setting [7]); 93% (active) in test [3] (setting [8]); 88.7% (active) in test [3] (at 50.0 µM); 19% in test [4] (setting [7]); 83% (active) in test [4] (setting [8]); 74.8% (active) in test [4] (at 50.0 µM). The growth inhibition in test [5] (setting [7]) was 7%; in test [5] (setting [8]), 86% (active); in test [5] (at 50.0 µM) it was 76.9% (active); in test [6] (setting [7]), 15%; in test [6] (setting [8]) it was 81% (active); in test [6] (at 50.0 µM), 87% (active).

For the compound `CC/C(=N\NC(=S)SC)c1ccccn1`, the growth inhibition in test [1] (setting [7]) was 24%; in test [1] (setting [8]), 96% (active); in test [1] (at 50.0 µM), -13.7%; in test [2] (setting [7]), 16%; in test [2] (setting [8]), 96% (active); in test [2] (at 50.0 µM) it was -5.4%. For the same compound, the growth inhibition is 24% in test [3] (setting [7]); 96% (active) in test [3] (setting [8]); 88.9% (active) in test [3] (at 50.0 µM); 24% in test [4] (setting [7]); 97% (active) in test [4] (setting [8]); 88.7% (active) in test [4] (at 50.0 µM). Further, the growth inhibition in test [5] (setting [7]) is 18%; in test [5] (setting [8]), 96% (active); in test [5] (at 50.0 µM), 86.2% (active); in test [6] (setting [7]) it was 25%; in test [6] (setting [8]), 96% (active); in test [6] (at 50.0 µM) it was 87% (active).

With `CCCN1CN(C(C(=O)N[C@@H]2C(=O)N3C(C(=O)O)=C(C)CSC23)c2ccccc2)CSC1=S` (stereo not given in full), the growth inhibition is -19% in test [1] (setting [7]); 11% in test [1] (setting [8]); 33.7% in test [1] (at 50.0 µM); -11% in test [2] (setting [7]); 1% in test [2] (setting [8]); -32.4% in test [2] (at 50.0 µM). The growth inhibition in test [3] (setting [7]) was -21%; in test [3] (setting [8]), -10%; in test [3] (at 50.0 µM), -3.25%; in test [4] (setting [7]), -37%; in test [4] (setting [8]), -14%; in test [4] (at 50.0 µM), 44%. The growth inhibition is -10% in test [5] (setting [7]); -1% in test [5] (setting [8]); -38.4% in test [5] (at 50.0 µM); -13% in test [6] (setting [7]); -12% in test [6] (setting [8]); 1.5% in test [6] (at 50.0 µM).

For `COC1(OC)C(C#N)(C#N)C2(C(=O)Nc3ccccc32)C1(OC)OC` (stereo not given), the growth inhibition in test [1] (setting [7]) was 11%; in test [1] (setting [8]), -4%; in test [1] (at 50.0 µM), 15.4%; in test [2] (setting [7]), -12%; in test [2] (setting [8]), -16%; in test [2] (at 50.0 µM), 12.2%. The growth inhibition in test [3] (setting [7]) was -2%; in test [3] (setting [8]) it was -25%; in test [3] (at 50.0 µM), 97% (active); in test [4] (setting [7]) it was -4%; in test [4] (setting [8]), -7%; in test [4] (at 50.0 µM), 28%. Further, the growth inhibition in test [5] (setting [7]) is -14%; in test [5] (setting [8]), 38%; in test [5] (at 50.0 µM), -7.6%; in test [6] (setting [7]), 10%; in test [6] (setting [8]), -22%; in test [6] (at 50.0 µM), 90% (active).

On to `OC1CC2CCC(C1)N2CCCN1c2ccccc2Sc2ccc(Cl)cc21` (stereo not given), for which the growth inhibition is 12% in test [1] (setting [7]); 99% (active) in test [1] (setting [8]); 99% (active) in test [1] (at 50.0 µM); 13% in test [2] (setting [7]); 80% (active) in test [2] (setting [8]); 97.2% (active) in test [2] (at 50.0 µM). The growth inhibition in test [3] (setting [7]) is -4%; in test [3] (setting [8]), 61%; in test [3] (at 50.0 µM), 99.1% (active); in test [4] (setting [7]), -23%; in test [4] (setting [8]), 74% (active); in test [4] (at 50.0 µM), 97.5% (active). Further, the growth inhibition in test [5] (setting [7]) is -20%; in test [5] (setting [8]) it was 97% (active); in test [5] (at 50.0 µM), 99.2% (active); in test [6] (setting [7]) it was 10%; in test [6] (setting [8]), 97% (active); in test [6] (at 50.0 µM), 94.4% (active).

For the compound `c1ccc(CN2CCC3(CC2)SSC2(CCN(Cc4ccccc4)CC2)SS3)cc1`, the growth inhibition in test [1] (setting [7]) is 0%; in test [1] (setting [8]) it was 34%; in test [1] (at 50.0 µM), 73.1% (active); in test [2] (setting [7]), 14%; in test [2] (setting [8]), -3%; in test [2] (at 50.0 µM), 24.4%. In addition, the growth inhibition in test [3] (setting [7]) was 5%; in test [3] (setting [8]) it was 35%; in test [3] (at 50.0 µM) it was 30.9%; in test [4] (setting [7]) it was 31%; in test [4] (setting [8]) it was 21%; in test [4] (at 50.0 µM), 29.8%. Besides, the growth inhibition in test [5] (setting [7]) was 16%; in test [5] (setting [8]) it was 18%; in test [5] (at 50.0 µM), 42.2%; in test [6] (setting [7]), 7%; in test [6] (setting [8]) it was 19%; in test [6] (at 50.0 µM), 45.9%.

The values are drawn from PubChem BioAssay (NCI).
